Experimental data: PubChem BioAssay (EPA / NIEHS)
Calls of active or inactive are those of the source. How the source made its calls: active means hit-call score of the fitted dose curve at least 0.9, where 1 is the maximum; inactive means score below 0.9.

Assays:
Settings in all cases: mRNA level, 48 h; actives raise or lower the signal
[1] = read-out: cysteine-aspartic acid protease (CASP8), CASP8 (gene 841); experiment: LTEA_HepaRG_CASP8: Life Technologies and Expression Analysis (LTEA) Assay for cysteine-aspartic acid protease (CASP8) using HepaRG (AID 2283480)
Method in brief: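 CASP8 transcript measured by TaqMan qRT-PCR with ACTB/GAPDH/POLR2A normalization, after 48 h chemical exposure of HepaRG cells in serum-free induction medium. Eight concentrations, top 100 uM, half-log steps, 0.5% DMSO vehicle; fits in both directions versus DMSO.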

[2] = read-out: Cytochrome P450 (CYP2B6), CYP2B6 (gene 1555); experiment: LTEA_HepaRG_CYP2B6: Life Technologies and Expression Analysis (LTEA) Assay for Cytochrome P450 (CYP2B6) using HepaRG (AID 2283481)
Method in brief: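 Differentiated HepaRG cells, serum-free induction medium, exposed 48 h in duplicate to 8-point half-log concentrations from 100 uM in 0.5% DMSO. CYP2B6 mRNA by qRT-PCR, normalized to ACTB, GAPDH, POLR2A; bidirectional fit versus DMSO.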

[3] = read-out: Cytochrome P450 2C19 (Homo sapiens) (UniProt P33261); experiment: LTEA_HepaRG_CYP2C19: Life Technologies and Expression Analysis (LTEA) Assay for CYP2C19 using HepaRG (AID 2283482)
Method in brief: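 Differentiated human HepaRG cells were exposed for 48 h in serum-free induction medium to 8 concentrations (top 100 uM, half-log steps, 0.5% DMSO). CYP2C19 mRNA was measured by qRT-PCR, normalized to ACTB/GAPDH/POLR2A, and fitted bidirectionally against DMSO.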

CYP2C8 (gene 1558) = experiment: LTEA_HepaRG_CYP2C8: Life Technologies and Expression Analysis (LTEA) Assay for CYP2C8 using HepaRG (AID 2283483)
Method in brief: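 CYP2C8 expression measured by TaqMan qRT-PCR and normalized to three housekeeping genes. HepaRG cultures were treated for 48 h with an eight-point half-log series topping at 100 uM, vehicle 0.5% DMSO, duplicates; fitted both directions against DMSO.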

CYP2C9 (gene 1559) = experiment: LTEA_HepaRG_CYP2C9: Life Technologies and Expression Analysis (LTEA) Assay for CYP2C9 using HepaRG (AID 2283484)
Method in brief: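 CYP2C9 transcript level, quantified by TaqMan qRT-PCR against three housekeeping genes, was fitted bidirectionally relative to 0.5% DMSO. HepaRG cultures were treated 48 h, in duplicate, at eight half-log concentrations topping at 100 uM.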

CYP2E1 (gene 1571) = experiment: LTEA_HepaRG_CYP2E1: Life Technologies and Expression Analysis (LTEA) Assay for CYP2E1 using HepaRG (AID 2283485)
Method in brief: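 Assay uses 48 h exposure of HepaRG hepatic cells, eight concentrations to 100 uM. Expression of CYP2E1 is quantified by TaqMan qRT-PCR with ACTB, GAPDH and POLR2A normalization; curves fitted in both directions relative to vehicle.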

CYP4A11 (gene 1579) = experiment: LTEA_HepaRG_CYP4A11: Life Technologies and Expression Analysis (LTEA) Assay for CYP4A11 using HepaRG (AID 2283486)
Method in brief: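 Differentiated HepaRG cells, serum-free induction medium, exposed 48 h in duplicate to 8-point half-log series from 100 uM in 0.5% DMSO. CYP4A11 mRNA measured by qRT-PCR, normalized to ACTB, GAPDH, POLR2A; bidirectional fit versus DMSO.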

[4] = read-out: Cytochrome P450 3A4 (Homo sapiens) (UniProt P08684); experiment: LTEA_HepaRG_CYP3A4: Life Technologies and Expression Analysis (LTEA) Assay for CYP3A4 using HepaRG (AID 2283487)
Method in brief: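 Differentiated HepaRG cells, plated 48 h, then dosed 48 h in serum-free induction medium with 0.5% DMSO, 8 half-log concentrations up to 100 uM, duplicate. CYP3A4 mRNA by qRT-PCR, normalized to ACTB/GAPDH/POLR2A; bidirectional fit versus DMSO.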

[5] = read-out: DNA damage-inducible transcript 3 (DDIT3), DDIT3 (gene 1649); experiment: LTEA_HepaRG_DDIT3: Life Technologies and Expression Analysis (LTEA) Assay for DNA damage-inducible transcript 3 (DDIT3) using HepaRG (AID 2283488)
Method in brief: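 Eight-point concentration-response (100 uM highest, half-log dilutions) in HepaRG, 48 h, duplicate wells. Endpoint: qRT-PCR mRNA, normalized (ACTB, GAPDH, POLR2A), bidirectional fitting with DMSO as baseline.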

Sequence of Cytochrome P450 3A4 (Homo sapiens) (P08684 whole entry, looked up): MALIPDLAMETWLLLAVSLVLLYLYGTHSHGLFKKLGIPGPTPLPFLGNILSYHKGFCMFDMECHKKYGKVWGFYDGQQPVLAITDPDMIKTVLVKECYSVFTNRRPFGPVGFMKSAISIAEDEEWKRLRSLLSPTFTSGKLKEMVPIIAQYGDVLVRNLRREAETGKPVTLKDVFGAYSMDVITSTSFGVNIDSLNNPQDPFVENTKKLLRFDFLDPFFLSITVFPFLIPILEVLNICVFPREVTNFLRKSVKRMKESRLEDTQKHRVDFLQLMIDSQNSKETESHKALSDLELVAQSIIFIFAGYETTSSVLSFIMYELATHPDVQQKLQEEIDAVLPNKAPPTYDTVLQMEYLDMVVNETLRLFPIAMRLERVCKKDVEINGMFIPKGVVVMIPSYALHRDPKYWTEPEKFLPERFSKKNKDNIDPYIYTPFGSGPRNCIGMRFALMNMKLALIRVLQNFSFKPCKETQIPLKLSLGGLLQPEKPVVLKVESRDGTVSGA
Sequence of Cytochrome P450 2C19 (Homo sapiens) (P33261 whole entry, looked up): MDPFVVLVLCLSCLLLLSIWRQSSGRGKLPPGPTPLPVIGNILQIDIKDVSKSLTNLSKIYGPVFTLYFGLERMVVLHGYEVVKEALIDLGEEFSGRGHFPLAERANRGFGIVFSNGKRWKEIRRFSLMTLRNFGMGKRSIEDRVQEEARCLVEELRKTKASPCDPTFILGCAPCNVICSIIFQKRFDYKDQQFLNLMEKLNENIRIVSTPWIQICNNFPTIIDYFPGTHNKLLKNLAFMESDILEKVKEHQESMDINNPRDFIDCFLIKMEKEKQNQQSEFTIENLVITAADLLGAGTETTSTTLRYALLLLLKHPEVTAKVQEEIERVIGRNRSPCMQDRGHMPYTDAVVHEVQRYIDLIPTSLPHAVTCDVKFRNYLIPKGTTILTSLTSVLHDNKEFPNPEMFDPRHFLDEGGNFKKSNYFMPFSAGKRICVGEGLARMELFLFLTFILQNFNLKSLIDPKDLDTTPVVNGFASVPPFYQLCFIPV

For COC(=O)N(C(=O)N1CO[C@@]2(C(=O)OC)Cc3cc(Cl)ccc3C2=N1)c1ccc(OC(F)(F)F)cc1, the outcome [1] was “inactive”, the AC50 [2] was 0.89 µM (active) and the AC50 [3] was 9.46 µM (active). For the same compound, the outcome (CYP2C8 (gene 1558)) was “inactive”, the AC50 (CYP2C9 (gene 1559)) was 64.8 µM (active) and the AC50 (CYP2E1 (gene 1571)) was 24 µM (active). The AC50 (CYP4A11 (gene 1579)) was 25.6 µM (active), the AC50 [4] was 9.42 µM (active) and the outcome [5] was “inactive”.
With CNC(=O)Oc1cccc2ccccc12 the outcome [1] was “inactive”, the AC50 [2] was 25.6 µM (active) and the outcome [3] was “inactive”. The outcome (CYP2C8 (gene 1558)) was “inactive”, the outcome (CYP2C9 (gene 1559)) was “inactive” and the outcome (CYP2E1 (gene 1571)) was “inactive”. The outcome (CYP4A11 (gene 1579)) was “inactive”, the outcome [4] was “inactive” and the outcome [5] was “inactive”.
With CS(=O)(=O)c1cc(C(F)(F)F)ccc1C(=O)c1cnoc1C1CC1 the outcome [1] was “inactive”, the outcome [2] was “inactive” and the outcome [3] was “inactive”. The outcome (CYP2C8 (gene 1558)) was “inactive”, the outcome (CYP2C9 (gene 1559)) was “inactive” and the AC50 (CYP2E1 (gene 1571)) was 9.92 µM (active). For the same compound, the outcome (CYP4A11 (gene 1579)) was “inactive”, the AC50 [4] was 35 µM (active) and the outcome [5] was “inactive”.
With CCOP(=O)(OCC)Oc1nc(Cl)c(Cl)cc1Cl the outcome [1] was “inactive”, the AC50 [2] was 83.6 µM (active) and the AC50 [3] was 80.7 µM (active). For the same compound, the AC50 (CYP2C8 (gene 1558)) was 84.5 µM (active), the AC50 (CYP2C9 (gene 1559)) was 93 µM (active) and the AC50 (CYP2E1 (gene 1571)) was 76 µM (active). For the same compound, the AC50 (CYP4A11 (gene 1579)) was 77.4 µM (active), the AC50 [4] was 49.8 µM (active) and the outcome [5] was “inactive”.
For CCC(C)n1c(=O)[nH]c(C)c(Br)c1=O (stereo not given), the outcome [1] was “inactive”, the AC50 [2] was 1.19 µM (active) and the outcome [3] was “inactive”. The AC50 (CYP2C8 (gene 1558)) was 50 µM (active), the outcome (CYP2C9 (gene 1559)) was “inactive” and the AC50 (CYP2E1 (gene 1571)) was 20.6 µM (active). For the same compound, the AC50 (CYP4A11 (gene 1579)) was 13.5 µM (active) and the outcome [4] was “inactive”.
For CCNP(=S)(OC)O/C(C)=C/C(=O)OC(C)C (stereo not given), the outcome [1] was “inactive”, the AC50 [2] was 5.19 µM (active) and the AC50 [3] was 8.66 µM (active). The AC50 (CYP2C8 (gene 1558)) was 12.9 µM (active), the outcome (CYP2C9 (gene 1559)) was “inactive” and the AC50 (CYP2E1 (gene 1571)) was 34.8 µM (active). The AC50 (CYP4A11 (gene 1579)) was 68.4 µM (active), the AC50 [4] was 8.97 µM (active) and the outcome [5] was “inactive”.
In the case of O=C(O)c1c(Cl)ccc2cc(Cl)cnc12, the outcome [1] is reported as “inactive”, the outcome [2] is reported as “inactive” and the outcome [3] is reported as “inactive”. The outcome (CYP2C8 (gene 1558)) was “inactive”, the outcome (CYP2C9 (gene 1559)) was “inactive” and the outcome (CYP2E1 (gene 1571)) was “inactive”. For the same compound, the outcome (CYP4A11 (gene 1579)) was “inactive”, the outcome [4] was “inactive” and the outcome [5] was “inactive”.
For CCN(CC)c1nc(C)cc(OP(=S)(OC)OC)n1, the outcome [1] was “inactive”, the AC50 [2] was 2.79 µM (active) and the AC50 [3] was 12.1 µM (active). For the same compound, the outcome (CYP2C8 (gene 1558)) was “inactive”, the outcome (CYP2C9 (gene 1559)) was “inactive” and the AC50 (CYP2E1 (gene 1571)) was 37.4 µM (active). The outcome (CYP4A11 (gene 1579)) was “inactive”, the AC50 [4] was 10.9 µM (active) and the outcome [5] was “inactive”.
For Nc1c(Cl)c(F)nc(OCC(=O)O)c1Cl, the outcome [1] was “inactive”, the outcome [2] was “inactive” and the outcome [3] was “inactive”. For the same compound, the outcome (CYP2C8 (gene 1558)) was “inactive”, the outcome (CYP2C9 (gene 1559)) was “inactive” and the outcome (CYP2E1 (gene 1571)) was “inactive”. The outcome (CYP4A11 (gene 1579)) was “inactive”, the outcome [4] was “inactive” and the outcome [5] was “inactive”.
